Rows were chosen to be rich in hits. Some 1.8% of all compounds tested hit in one or more screens of this group.
rTrxR1 inhibitor: inhibitors of rat thioredoxin reductase 1; O89049; recombinant rTrxR1, NADPH fluorescence consumption, selenite substrate; Potency, µM (top dose mostly 114 µM), usual class: inhibitors; 390,000 tested, 1% active; AID 588453; also: nearly all actives have a fitted effect of over 65% in size
Target sequence (O89049 whole entry, looked up): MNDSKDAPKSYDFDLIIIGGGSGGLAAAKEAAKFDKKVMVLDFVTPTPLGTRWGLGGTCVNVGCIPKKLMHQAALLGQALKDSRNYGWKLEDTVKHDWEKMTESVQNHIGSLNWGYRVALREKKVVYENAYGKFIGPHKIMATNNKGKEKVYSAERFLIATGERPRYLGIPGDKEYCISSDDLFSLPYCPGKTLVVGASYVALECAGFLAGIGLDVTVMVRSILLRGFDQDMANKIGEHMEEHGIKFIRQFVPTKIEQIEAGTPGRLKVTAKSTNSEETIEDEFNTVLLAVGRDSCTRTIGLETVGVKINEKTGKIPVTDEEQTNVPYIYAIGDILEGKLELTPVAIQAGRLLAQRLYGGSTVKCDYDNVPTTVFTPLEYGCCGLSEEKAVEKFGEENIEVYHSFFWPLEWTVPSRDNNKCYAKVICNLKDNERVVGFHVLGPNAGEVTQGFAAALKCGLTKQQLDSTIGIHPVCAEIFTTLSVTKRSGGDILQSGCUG
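Rat TrxR1 (90 nM in the dispensed reagent) was pre-reduced with 400 uM NADPH for 5 min at room temperature, then incubated with compound for 15 min. After 400 uM selenite was added, NADPH fluorescence (Ex 340/Em 450 nm) was followed for 8 min.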
TrxR1 substrate: substrates of rat thioredoxin reductase 1. 390,000 tested, 0.01% active. Potency, µM (series often up to 114 µM). AID 588456. purified TrxR1 substrate turnover, NADPH consumption readout; also: nearly all actives have a fitted effect of over 50% in size
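Rat TrxR1, dispensed at 90 nM, was prereduced with 400 uM NADPH (final) for 5 min at ~22 deg C, then incubated with compound 15 min before 400 uM selenite. A first-read NADPH fluorescence drop versus no-compound background flagged substrates.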
VDR inh: vitamin D3 receptor (human) inhibition; P11473; VDR-SRC2-3 peptide fluorescence polarization, 2 h; Potency, µM, usual class: inhibitors; 400,000 tested, 0.93% active; AID 504847
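The screen uses fluorescence polarization to detect compounds that interfere with recruitment of the SRC2-3 coactivator peptide to VDR; plates are read after 2 h at room temperature.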
KAT2A inh: inhibitors of human GCN5L2 histone acetyltransferase | Q92830 | GCN5L2 HAT assay, ThioGlo1 CoA-SH fluorescence | Potency, µM (top dose mostly 58.9 µM), hits mostly inhibitors | 390,000 tested, 0.21% active | AID 504327
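ThioGlo1-coupled HAT assay: 20nM GCN5L2, 70uM acetyl-CoA, 75uM H3(1-25) peptide, pH 7.5. Fluorescence read at 340/540nm at start and after 20 min at room temperature.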
Of the large screens only hits and unclear results are named; the others gave an inactive call; ! = a repeat was not active. Calls follow the shape of the dose curve; as a rule, active = well fitted curve in the direction sought with a large enough effect; inconclusive = small, poorly fitted or top-dose-only effect, or another doubt; inactive = no such curve, though single readings can be large; an effect the other way counts as inactive or inconclusive.

COc1ccc(NC2CC(=O)N(C(C)C)C2=O)cc1 (stereo not given)	rTrxR1 inhibitor 3.55µM
CCCC[C@@H](C)[C@@H](OC(=O)C[C@@H](CC(=O)O)C(=O)O)[C@H](C[C@@H](C)C[C@H](O)CCCC[C@@H](O)C[C@H](O)[C@H](C)N)OC(=O)C[C@H](CC(=O)O)C(=O)O	none (no result: rTrxR1 inhibitor, TrxR1 substrate)
OC12C3C4CC5C6C4C1C6C(C53)N2CCc1cccc(F)c1 (stereo not given)	none (no result: rTrxR1 inhibitor, TrxR1 substrate)
CC[C@@H](CO)NC(=O)[C@H]1C=C2c3cccc4c3c(cn4C)C[C@H]2N(C)C1	rTrxR1 inhibitor inconclusive, VDR inh 31.6µM (no result: TrxR1 substrate)
CC[C@]1(O)CC(O[C@@H]2CC(N(C)C)C(O)C(C)O2)c2c(cc3c(c2O)C(=O)c2c(O)cccc2C3=O)C1C(=O)OC (stereo not given in full)	VDR inh 31.6µM (no result: rTrxR1 inhibitor, TrxR1 substrate)
CCCOc1ccc(C(C)=O)cc1Cc1c(O)[nH]c(=S)[nH]c1=O	VDR inh inconclusive, KAT2A inh inconclusive
COC(=O)[C@@H]1[C@@H]2C[C@H]3c4[nH]c5cc(OC)ccc5c4CCN3C[C@@H]2C[C@H](OC(=O)/C=C\c2cc(OC)c(OC)c(OC)c2)[C@H]1OC	KAT2A inh inconclusive (no result: rTrxR1 inhibitor, TrxR1 substrate)
O=c1[nH]c(=S)n(-c2ccccc2F)c(O)c1C=Nc1ccc(N2CCOCC2)cc1	none
O=C1C(Cl)=C(Cl)C(=O)C(Cl)=C1Cl	VDR inh 0.708µM, KAT2A inh inconclusive (no result: rTrxR1 inhibitor, TrxR1 substrate)
CC(=O)O[C@@H]1C[C@@]2(C)C(c3ccoc3)C[C@H]3O[C@]32[C@]2(C)C(=O)C(O)=C3C(C)(C)C(=O)C=C[C@]3(C)C12 (stereo not given in full)	VDR inh 14.1µM (no result: rTrxR1 inhibitor, TrxR1 substrate, KAT2A inh)
CC(C)C[C@H]1C(=O)N2CCC[C@H]2[C@]2(O)O[C@](NC(=O)C3C=C4c5cccc6[nH]c(Br)c(c56)C[C@H]4N(C)C3)(C(C)C)C(=O)N12 (stereo not given in full)	none (no result: KAT2A inh)
CC(=O)OC1CC(OC(C)=O)[C@]2(C)C(CC(OC(C)=O)[C@]3(C)C2CC[C@@]2(C)C(c4ccoc4)C[C@H]4O[C@]432)C1(C)C (stereo not given in full)	none (no result: rTrxR1 inhibitor, TrxR1 substrate)
CC(CO)NC(=O)C1C=C2c3cccc4[nH]cc(c34)C[C@H]2N(C)C1 (stereo not given in full)	none (no result: rTrxR1 inhibitor, TrxR1 substrate)
O=C(CN1C(=O)S/C(=C\C=C\c2ccccc2)C1=O)Nc1ccccc1C(=O)O	rTrxR1 inhibitor inconclusive, VDR inh 79.4µM
CC(C)C[C@H]1C(=O)N2CCCC2[C@]2(O)O[C@](NC(=O)[C@@H]3C=C4c5cccc6[nH]c(Br)c(c56)C[C@H]4N(C)C3)(C(C)C)C(=O)N12 (stereo not given in full)	rTrxR1 inhibitor inconclusive, VDR inh 17.8µM (no result: TrxR1 substrate)
C[C@@H](COc1ccccc1)N(CCCl)Cc1ccccc1	VDR inh 25.1µM (no result: rTrxR1 inhibitor, TrxR1 substrate)
CCN(CCCl)Cc1ccccc1Br	rTrxR1 inhibitor inconclusive, TrxR1 substrate inconclusive
O=C(O)CCC1NCC2CC1CN1CCCCC21 (stereo not given)	none (no result: rTrxR1 inhibitor, TrxR1 substrate)
O=C(CCN1CCN(c2ccccc2)CC1)c1ccc(Br)cc1	rTrxR1 inhibitor 3.98µM, VDR inh 89.1µM
CON(C)C(=O)Nc1ccc(Br)cc1	none (no result: rTrxR1 inhibitor, TrxR1 substrate)
CC(=O)OC1C[C@@]2(C)C(c3ccoc3)C[C@H]3O[C@@]32[C@@]2(C)C(=O)C(O)=C3C(C)(C)C(=O)C=C[C@]3(C)C12 (stereo not given in full)	VDR inh 3.98µM (no result: rTrxR1 inhibitor, TrxR1 substrate)
COC[C@H]1OC(=O)c2coc3c2[C@@]1(C)C1=C(C3=O)[C@H]2CCC(=O)[C@@]2(C)C[C@H]1OC(C)=O	VDR inh 31.6µM (no result: rTrxR1 inhibitor, TrxR1 substrate)
CCN1C[C@]2(C)CC[C@H](O)[C@@]34[C@@H]5C[C@@H]6[C@@H](OC)C[C@@](O)(C5[C@H]6O)[C@@H](C[C@@H]23)[C@@H]14	none (no result: TrxR1 substrate, VDR inh, KAT2A inh)
O=C1C(Cl)=C(N2CCOCC2)C(=O)N1c1ccccc1F	VDR inh 14.1µM
COP(=S)(OC)Oc1nc(Cl)c(Cl)cc1Cl	VDR inh 4.47µM, KAT2A inh 20µM (no result: rTrxR1 inhibitor, TrxR1 substrate)
COC[C@H]1OC(=O)c2coc3c2[C@@]1(C)C1=C(C3=O)C2CCC(=O)[C@@]2(C)C[C@H]1OC(C)=O (stereo not given in full)	rTrxR1 inhibitor 15µM!, VDR inh 44.7µM!
O=C(N/N=C/C1C(=O)NC(=S)N(c2ccccc2)C1=O)c1cc(Br)c(O)c(Br)c1 (stereo not given)	rTrxR1 inhibitor inconclusive, VDR inh 39.8µM
CC(C)C1C(=O)N2CCC[C@H]2[C@]2(O)O[C@](NC(=O)[C@@H]3C=C4c5cccc6[nH]cc(c56)C[C@H]4N(C)C3)(C(C)C)C(=O)N12 (stereo not given in full)	VDR inh 44.7µM (no result: rTrxR1 inhibitor, TrxR1 substrate)
O=C(Nc1ccc(Br)cc1)c1cc(Br)cc(Br)c1O	VDR inh 56.2µM, KAT2A inh inconclusive (no result: rTrxR1 inhibitor, TrxR1 substrate)
OC[C@@H]1[C@@H](O)[C@H](O)[C@H]2[C@@H](O)CCN21	none (no result: rTrxR1 inhibitor, TrxR1 substrate)
COc1ccccc1C(=O)Nc1ccc2nc(SCC(=O)N(C)c3ccccc3)sc2c1	none
CC[C@@]1(O)CC(O)c2c(cc3c(c2O)C(=O)c2c(O)ccc(O)c2C3=O)C1C(=O)OC (stereo not given in full)	VDR inh inconclusive (no result: rTrxR1 inhibitor, TrxR1 substrate)
O=C(O)CCC(CP(=O)(O)O)C(=O)O (stereo not given)	none (no result: rTrxR1 inhibitor, TrxR1 substrate)
CC(C)C[C@H]1C(=O)N2CCC[C@@H]2[C@@]2(O)O[C@](NC(=O)[C@@H]3C=C4c5cccc6[nH]cc(c56)C[C@@H]4N(C)C3)(C(C)C)C(=O)N12	VDR inh inconclusive (no result: rTrxR1 inhibitor, TrxR1 substrate)
CCOP(=S)(OCC)Oc1nc(Cl)c(Cl)cc1Cl	VDR inh 31.6µM, KAT2A inh inconclusive
COc1ccccc1NC(=O)c1oc2ccccc2c1NC(=O)c1ccccc1C(F)(F)F	none
CCOc1ccc(-c2cn3c(n2)sc2cc(C(=O)N4CCCC(C)C4)ccc23)cc1 (stereo not given)	none
CCOc1ccc(C(C)=O)cc1Cc1c(O)[nH]c(=S)[nH]c1=O	VDR inh inconclusive, KAT2A inh 14.1µM
CC[C@@]1(O)C(=O)OCc2c1cc1n(c2=O)-c2cc3ccccc3nc2C1	KAT2A inh 28.2µM (no result: rTrxR1 inhibitor, TrxR1 substrate)
CCCC[N+]12C3CC(C(CC)[C@H]1O)[C@@H]1C(O)C4(C[C@@H]12)c1ccccc1N(C)C34 (stereo not given in full)	none (no result: rTrxR1 inhibitor, TrxR1 substrate, KAT2A inh)
COc1ccc(NP2(=O)OCC(C)(N)CO2)cc1 (stereo not given)	none (no result: KAT2A inh)
C/C=C1/C[N@@+]2(C)CC[C@]34C(=C(C=O)[C@H]1C[C@H]32)Nc1ccccc14	VDR inh inconclusive (no result: rTrxR1 inhibitor, TrxR1 substrate)
COP(=O)(OC)c1nc(-c2cccc3ccccc23)oc1N1CCOCC1	rTrxR1 inhibitor inconclusive, KAT2A inh 28.2µM
O=c1[nH]sc2cc(F)ccc12	VDR inh 7.08µM, KAT2A inh 4.47µM
CCCCn1c(NS(=O)(=O)c2ccccc2)c(C(=O)OCC)c2nc3ccccc3nc21	rTrxR1 inhibitor inconclusive, VDR inh 44.7µM, KAT2A inh 25.1µM
COC(=O)C[C@@](O)(CCC(C)(C)O)C(=O)O[C@@H]1C(OC)=C[C@]23CCCN2CCc2cc4c(cc2[C@@H]13)OCO4	KAT2A inh inconclusive (no result: rTrxR1 inhibitor, TrxR1 substrate)
c1ccc(N2CCN(c3ccccc3)CC2)cc1	none (no result: VDR inh, KAT2A inh)
